In PubChem BioAssay AID1508622 (National Center for Advancing Translational Sciences (NCATS), 2021):
Activity calls are given as the source filed them. Entries that show only a call come without a potency. Calls follow the shape of the dose curve; as a rule, active = well fitted activation curve with a large enough effect; inconclusive = small, poorly fitted or top-dose-only effect; inactive = no such curve, though single readings can be large or run the other way.

Experiment: Confirmatory qHTS for Identification of Small Molecule Activators of Huntingtin-Antisense Promoter Activity
Conditions: HEK293 HTT-AS promoter firefly luciferase reporter, 24 h; series mostly up to 57.5 µM
Outline: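 2,500 luciferase reporter HEK293 cells/well; 24 h culture; cpds up to 57.5 uM final, PTC124 50 uM ctrl; 24 h, 37C; Dual-Glo FLuc reagent, 10 min RT; lum. Norm.: vehicle 0%, zero RLU -100%.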
Potency is read from the fitted curve at half-maximal effect.

Row | Structure (SMILES) | Potency
1 | Cc1ccc(CSC2=Nc3ccccc3C3=NC(CC(=O)NC4CCCCC4)C(=O)N23)cc1 (centres undefined) | inactive
2 | C#C[C@]1(O)CC[C@H]2[C@H]3CCc4cc(OC)ccc4[C@H]3CC[C@@]21C | inactive
3 | CCOc1ccc(CCNC(=O)c2sc3ncccc3c2-n2c(C)ccc2C)cc1 | inactive
4 | CCN(CC)S(=O)(=O)c1ccc2c(c1)N(CC(=O)N1CCN(c3cccc(C(F)(F)F)c3)CC1)C(=O)CO2 | inactive
5 | COc1cccc(C(=O)NCCSc2c(-c3ccc(F)cc3)[nH]c3ccccc23)c1OC | inactive
6 | O=C(CSc1ccc(-c2ccccn2)nn1)Nc1ccc(F)c(F)c1 | inactive
7 | Cc1ccc(C2=CC(c3ccc(Cl)cc3)n3nc(-c4ccc(C)cc4)nc3N2)cc1 (centres undefined) | inactive
8 | COc1ccccc1NC(=O)CSc1oc(-c2ccccc2)nc1S(=O)(=O)c1ccccc1 | inactive
9 | O=C(Nc1cccc(C(F)(F)F)c1)C1CCCN1S(=O)(=O)c1cccc2nsnc12 (centres undefined) | inactive
10 | CCCC(O)c1nc2ccccc2n1CCCCOc1ccc(OC)cc1 (centres undefined) | inactive
11 | Cc1cccc(NC(=O)c2cnn(-c3ccccc3)c2-n2cccc2)c1C | inactive
12 | O=S(=O)(NCc1ccc(Cl)cc1)c1ccc(N2CCCCS2(=O)=O)cc1 | inactive
13 | Cc1cccc(C)c1NC(=O)c1ccc2nc(CCc3ccccc3)oc2c1 | inactive
14 | Cc1nnc(N2CCN(c3cccc(C(F)(F)F)c3)CC2)c2c1nnn2Cc1ccccc1 | inactive
15 | CCS(=O)(=O)c1oc(-c2ccc(F)cc2)nc1S(=O)(=O)c1ccc(Br)cc1 | inactive
16 | COc1ccc(C(=O)Nc2nc(-c3nnn(-c4ccc(F)cc4F)c3C)ns2)cc1 | inactive
17 | Cc1ccc2nc(CSc3nnc(NC(=O)COc4ccccc4)s3)cc(=O)n2c1 | inactive
18 | CCOC(=O)C1CCN(S(=O)(=O)c2ccc(N3CCCCS3(=O)=O)cc2)CC1 | inactive
19 | O=C(CCn1cnc2onc(-c3ccc(F)cc3)c2c1=O)Nc1ccc(F)c(Cl)c1 | inactive
20 | Cc1oc(-c2ccc(C(=O)Nc3cccc(C(F)(F)F)c3)cc2)nc1CSc1ccccc1 | inactive

Row | Structure (SMILES) | Potency
21 | O=C(Nc1ccc(Br)cc1)c1ccc(Br)c(S(=O)(=O)N2CCCCC2)c1 | inactive
22 | COc1ccc(C2c3c(-c4c(C)cc(C)cc4O)n[nH]c3C(=O)N2Cc2ccco2)cc1 (centres undefined) | inactive
23 | C=Cc1ccc(Cn2c(C(=O)O)c(CNCc3ccccc3)c3ccc(C)cc32)cc1 | inactive
24 | CN(C)CCNC(=O)C1CCN(Cc2cc3ccccc3n2Cc2ccccc2)CC1 | inactive
25 | COc1cccc(CNC(=O)Cn2c(=O)oc3cc(S(=O)(=O)N4CCC(C)CC4)ccc32)c1 | inactive
26 | Cc1ccc(S(=O)(=O)Nc2cccc(-c3ccc(N4CCCCC4)nn3)c2)s1 | 1510 nM (active)
27 | Cn1cnc(S(=O)(=O)N2CCC(C(=O)Nc3ccc(OC(F)(F)F)cc3)CC2)c1 | inactive
28 | CC(=O)c1cccc(NS(=O)(=O)c2ccc3[nH]c4c(c3c2)CCCCC4)c1 | inactive
29 | CCOC(=O)Cc1ccc(NC(=O)N(Cc2ccc(CC)cc2)Cc2cn[nH]c2-c2ccc(OC)cc2)cc1 | inactive
30 | Cc1cccc(N2CCN(S(=O)(=O)c3cc(C(=O)Nc4ccc(Oc5ccccc5)cc4)ccc3F)CC2C)c1 (centres undefined) | inactive
31 | COc1ccc(N2CCN(CCCNC(=O)c3c(C)nn(-c4ccc(F)cc4)c3-n3cccc3)CC2)cc1 | inactive
32 | CCN(CC)CCOc1ccc(C(=C(Cl)c2ccccc2)c2ccccc2)cc1 | inactive
33 | COc1ccccc1CCNC(=O)C(=O)NCC(c1cccs1)S(=O)(=O)c1ccccc1 (centres undefined) | inactive
34 | CC(=O)N1CCCc2cc(S(=O)(=O)N3CCN(c4ccc(F)cc4)CC3)ccc21 | inactive
35 | CC1Cc2cc(S(=O)(=O)N(Cc3ccccc3)C(C)C)ccc2N1C(=O)C1CCC1 (centres undefined) | inactive
36 | O=C(NCCSc1c(-c2ccccc2)[nH]c2ccccc12)c1ccc(S(=O)(=O)N2CCOCC2)cc1 | inactive
37 | CCOc1ccccc1CNC(=O)c1ccc2nc(Cc3ccc(OC)cc3)oc2c1 | inactive
38 | O=C(Nc1ccc(Oc2ccccc2)cc1)C1CCN(S(=O)(=O)c2ccccc2)CC1 | inactive
39 | Cn1c(NCCN(CCO)CCCc2ccc([N+](=O)[O-])cc2)cc(=O)n(C)c1=O | inactive
